Data taken from ChEMBL document CHEMBL1201862, “PubChem BioAssay data set” (2004).
In all, about 320,000 compounds went through this assay and about 740 (0.23%) were called active. Not shown: some 2% with an inconclusive outcome. This is one part of a sample in which actives are shown more often than they occur. The rule behind the calls is not given here.

test system: Saccharomyces cerevisiae; assay: qHTS Assay for Small Molecule Inhibitors of Mitochondrial Division or Activators of Mitochondrial Fusion.; type: functional; conditions: read-out: Potency

Row | Structure (SMILES) | AC50
1 | O=C(O)Cc1ccccc1Nc1c(Cl)cccc1Cl [DICLOFENAC SODIUM] | 20.6 µM (active)
